Data reported in PubChem BioAssay AID1159580 (chemical genetic matrix, 2015).
Hit rate of the full screen: of about 5,500 compounds, about 2,000 (36%) were called active. Inconclusive results (about 18%) are left out. Some of the results follow. Values without a mark were called inactive. Rule as the data show it: active = normalized growth mostly below about 0.91 (no sharp cut-off); inconclusive = no clear call, values can overlap the other calls; inactive = mostly above about 0.92.

Test: chemical genetic growth profiling, strain panel (AID 1159580);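 also: tested at 20 µM; growth read once vehicle control cultures reached saturation at 30 °C; 1 = growth at the plate median or of vehicle wells; lower values mean less growth of the strain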
Conditions: growth OD

CC[C@]12CCCN3CCc4c(n(c5ccccc45)C(=O)C1)[C@@H]32
normalized growth (S. cerevisiae deletion strains, locus YJL187C, strain SWE1 (second series), active compounds read low): 0.966 | normalized growth (S. cerevisiae deletion strains, locus YJL187C, strain SWE1, active compounds read low): 1.01 | normalized growth (S. cerevisiae deletion strains, locus YJR043C, strain POL32, active compounds read low): 0.998 | normalized growth (S. cerevisiae deletion strains, locus YKL009W, strain mrt4, active compounds read low): 0.95 | normalized growth (S. cerevisiae deletion strains, locus YKL068W, active compounds read low): 0.981 | normalized growth (S. cerevisiae deletion strains, locus YKL085W, strain MDH1 (second series), active compounds read low): 0.976 | normalized growth (S. cerevisiae deletion strains, locus YKL085W, strain MDH1, active compounds read low): 0.976 | normalized growth (S. cerevisiae deletion strains, locus YKL160W, strain elf1, active compounds read low): 0.974 | normalized growth (S. cerevisiae deletion strains, locus YKL190W, strain CNB1, active compounds read low): 0.941 | normalized growth (S. cerevisiae deletion strains, locus YKR001C, strain vps1, active compounds read low): 0.955 | normalized growth (S. cerevisiae deletion strains, locus YKR026C, strain gcn3, active compounds read low): 0.996 | normalized growth (S. cerevisiae deletion strains, locus YKR091W, strain srl3, active compounds read low): 0.996 | normalized growth (S. cerevisiae deletion strains, locus YLL001W, strain dnm1, active compounds read low): 0.956 | normalized growth (S. cerevisiae deletion strains, locus YLL026W, active compounds read low): 0.994 | normalized growth (S. cerevisiae deletion strains, locus YLL041C, strain sdh2, active compounds read low): 1.01 | normalized growth (S. cerevisiae deletion strains, locus YLR027C, strain aat2, active compounds read low): 1.01 | normalized growth (S. cerevisiae deletion strains, locus YLR039C, strain RIC1, active compounds read low): 0.741 | normalized growth (S. cerevisiae deletion strains, locus YLR058C, strain SHM2, active compounds read low): 0.991 | normalized growth (S. cerevisiae deletion strains, locus YLR102C, strain apc9, active compounds read low): 0.985 | normalized growth (S. cerevisiae deletion strains, locus YLR221C, strain rsa3, active compounds read low): 1.04 | normalized growth (S. cerevisiae deletion strains, locus YLR258W, strain gsy2, active compounds read low): 1 | normalized growth (S. cerevisiae deletion strains, locus YLR262C, strain YPT6 (second series), active compounds read low): 0.991 | normalized growth (S. cerevisiae deletion strains, locus YLR262C, strain YPT6, active compounds read low): 0.776 | normalized growth (S. cerevisiae deletion strains, locus YLR268W, strain sec22, active compounds read low): 0.971 | normalized growth (S. cerevisiae deletion strains, locus YLR320W, strain mms22, active compounds read low): 1 | normalized growth (S. cerevisiae deletion strains, locus YLR330W, strain CHS5, active compounds read low): 0.956 | normalized growth (S. cerevisiae deletion strains, locus YLR342W, strain FKS1 (second series), active compounds read low): 1.21 [resistant] (active) | normalized growth (S. cerevisiae deletion strains, locus YLR342W, strain FKS1, active compounds read low): 0.999 | normalized growth (S. cerevisiae deletion strains, locus YLR357W, strain rsc2, active compounds read low): 0.994 | normalized growth (S. cerevisiae deletion strains, locus YLR370C, strain arc18, active compounds read low): 0.996 | normalized growth (S. cerevisiae deletion strains, locus YLR371W, strain rom2, active compounds read low): 0.983 | normalized growth (S. cerevisiae deletion strains, locus YLR384C, strain iki3, active compounds read low): 1.03 | normalized growth (S. cerevisiae deletion strains, locus YLR418C, strain cdc73, active compounds read low): 0.906 | normalized growth (S. cerevisiae deletion strains, locus YML016C, strain PPZ1, active compounds read low): 1 | normalized growth (S. cerevisiae deletion strains, locus YML032C, strain rad52, active compounds read low): 0.99 | normalized growth (S. cerevisiae deletion strains, locus YML120C, strain ndi1, active compounds read low): 0.986 | normalized growth (S. cerevisiae deletion strains, locus YML124C, strain tub3, active compounds read low): 0.979 | normalized growth (S. cerevisiae deletion strains, locus YMR058W, strain fet3, active compounds read low): 1.01 | normalized growth (S. cerevisiae deletion strains, locus YMR078C, strain ctf18, active compounds read low): 0.973 | normalized growth (S. cerevisiae deletion strains, locus YMR125W, strain sto1, active compounds read low): 0.994 | normalized growth (S. cerevisiae deletion strains, locus YMR129W, active compounds read low): 1 | normalized growth (S. cerevisiae deletion strains, locus YMR205C, strain PFK2, active compounds read low): 0.991 | normalized growth (S. cerevisiae deletion strains, locus YMR223W, strain ubp8, active compounds read low): 0.968 | normalized growth (S. cerevisiae deletion strains, locus YMR231W, strain pep5, active compounds read low): 0.997 | normalized growth (S. cerevisiae deletion strains, locus YMR307W, strain GAS1, active compounds read low): 0.685 | normalized growth (S. cerevisiae deletion strains, locus YNL067W, strain RPL9B, active compounds read low): 0.906 | normalized growth (S. cerevisiae deletion strains, locus YNL071W, strain lat1, active compounds read low): 0.996 | normalized growth (S. cerevisiae deletion strains, locus YNL209W, strain ssb2, active compounds read low): 0.983 | normalized growth (S. cerevisiae deletion strains, locus YNL233W, strain BNI4, active compounds read low): 0.943 | normalized growth (S. cerevisiae deletion strains, locus YNL248C, strain rpa49, active compounds read low): 1.02 | normalized growth (S. cerevisiae deletion strains, locus YNL250W, strain rad50, active compounds read low): 0.988 | normalized growth (S. cerevisiae deletion strains, locus YNL271C, strain bni1, active compounds read low): 0.978 | normalized growth (S. cerevisiae deletion strains, locus YNL298W, strain CLA4, active compounds read low): 0.998 | normalized growth (S. cerevisiae deletion strains, locus YNL307C, strain MCK1, active compounds read low): 0.984 | normalized growth (S. cerevisiae deletion strains, locus YNL322C, strain KRE1 (second series), active compounds read low): 0.979 | normalized growth (S. cerevisiae deletion strains, locus YNL322C, strain KRE1, active compounds read low): 0.983 | normalized growth (S. cerevisiae deletion strains, locus YNR049C, strain mso1, active compounds read low): 1.01 | normalized growth (S. cerevisiae deletion strains, locus YNR052C, strain pop2, active compounds read low): 0.986 | normalized growth (S. cerevisiae deletion strains, locus YOL012C, strain htz1): 0.684 | normalized growth (S. cerevisiae deletion strains, locus YOL147C, strain pex11, active compounds read low): 0.989 | normalized growth (S. cerevisiae deletion strains, locus YOR001W, strain rrp6, active compounds read low): 1.02 | normalized growth (S. cerevisiae deletion strains, locus YOR061W, strain CKA2, active compounds read low): 0.966 | normalized growth (S. cerevisiae deletion strains, locus YOR069W, strain VPS5, active compounds read low): 0.987 | normalized growth (S. cerevisiae deletion strains, locus YOR070C, strain gyp1, active compounds read low): 1 | normalized growth (S. cerevisiae deletion strains, locus YOR080W, strain dia2, active compounds read low): 1 | normalized growth (S. cerevisiae deletion strains, locus YOR083W, strain WHI5, active compounds read low): 0.972 | normalized growth (S. cerevisiae deletion strains, locus YOR106W, strain vam3, active compounds read low): 0.981 | normalized growth (S. cerevisiae deletion strains, locus YOR136W, strain idh2, active compounds read low): 0.977 | normalized growth (S. cerevisiae deletion strains, locus YOR144C, strain elg1, active compounds read low): 0.99 | normalized growth (S. cerevisiae deletion strains, locus YOR184W, strain ser1, active compounds read low): 0.94 | normalized growth (S. cerevisiae deletion strains, locus YOR265W, strain rbl2, active compounds read low): 0.994 | normalized growth (S. cerevisiae deletion strains, locus YOR270C, strain vph1, active compounds read low): 1.06 | normalized growth (S. cerevisiae deletion strains, locus YOR290C, strain snf2, active compounds read low): 0.98 | normalized growth (S. cerevisiae deletion strains, locus YOR316C, strain cot1, active compounds read low): 0.987 | normalized growth (S. cerevisiae deletion strains, locus YPL051W, strain arl3, active compounds read low): 0.968 | normalized growth (S. cerevisiae deletion strains, locus YPL078C, strain atp4, active compounds read low): 0.969 | normalized growth (S. cerevisiae deletion strains, locus YPL106C, strain sse1, active compounds read low): 0.973 | normalized growth (S. cerevisiae deletion strains, locus YPL240C, strain hsp82, active compounds read low): 1 | normalized growth (S. cerevisiae deletion strains, locus YPL241C, strain CIN2, active compounds read low): 0.991 | normalized growth (S. cerevisiae deletion strains, locus YPR119W, strain clb2, active compounds read low): 0.976 | normalized growth (S. cerevisiae deletion strains, locus YPR141C, strain kar3, active compounds read low): 0.977 | normalized growth (S. cerevisiae deletion strains, locus YPR163C, strain tif3, active compounds read low): 0.988 | normalized growth (S. cerevisiae deletion strains, locus YPR167C, strain met16, active compounds read low): 0.974 | normalized growth (S. cerevisiae deletion strains, strain wtn01, active compounds read low): 0.973 | normalized growth (S. cerevisiae strains, strain wild type, active compounds read low): 0.967
